Test: hit retest on RPL19A-GFP reporter strain – cell-based, S. cerevisiae, flow cytometry, cherry picks, mother/daughter gates, confirmation (AID 2270)
Conditions: 3 h, measured here: mother cell gate, at 10 µM, stronger effect = lower value, 100 = same GFP as DMSO wells

SMILES | GFP response vs DMSO [%]
Cc1ccc(C(=O)NNC(=S)NC(=O)COc2ccccc2)cc1 | 110
O=C(OCc1cc(Cl)ccc1OC(F)F)c1ccc([N+](=O)[O-])o1 | 94
O=C(OCCOc1ccccc1)c1n[nH]c2ccccc12 | 97.2
O=C1C=CC(=O)N1c1ccc(Sc2ccc([N+](=O)[O-])cc2)cc1 | 61.1
CCn1c(=O)c(C(=O)Nc2ccsc2C(=O)OC)c(O)c2ccccc21 | 103
COCC(=O)Nc1cc([N+](=O)[O-])ccc1C | 99.8
O=C1/C(=C\c2ccc(O)c(O)c2)SC(=S)N1Cc1ccccc1 | 100
COc1ccc(C(=O)/C=C2/C(=O)Nc3ccccc32)cc1 | 82.7
O=C(Nc1cc(Sc2ccccn2)cc([N+](=O)[O-])c1)c1ccc(Cl)cc1 | 99.2
c1ccc(-c2cccc(-c3ccccn3)n2)nc1 | 96.9
CN1CCSc2ccc(C(=O)Nc3cccc(F)c3)cc21 | 96.7
Cc1nn(C)cc1C(C)NC(=O)c1cc(COc2ccc(F)c(F)c2)on1 (stereo not given) | 102
Oc1ccccc1/C=N/c1c(-c2ccco2)nc2ccccn12 | 100
CC(C(=O)NCCc1ccc(F)cc1)N1CCN(Cc2ccccc2)CC1 (stereo not given) | 96.8
COc1ccc(C(=O)/C=C2/C(=O)Nc3ccccc32)cc1OC | 99.3
COC(=O)CNc1c(-c2ccccn2)nc2ccc(Br)cn12 | 100
C=CCOc1ccc(/C=C2\N=C(C)OC2=O)cc1OC | 103
COc1ccccc1C1CC(c2c(-c3ccccc3)c3cc(Cl)ccc3[nH]c2=O)=NN1S(C)(=O)=O (stereo not given) | 97.4
COC(=O)Cn1nc(-c2ccccc2)c2ccccc21 | 92.9
COc1ccccc1C(=O)NNC(=O)C(=O)Nc1cccc(Cl)c1C | 101

SMILES | GFP response vs DMSO [%]
O=C(NCC(=O)N1CCCC1)c1cccs1 | 100
COC(=O)Cc1csc(Nc2ccc(F)c(Cl)c2)n1 | 100
O=C1C2C3C=CC(CO)(O3)C2C(=O)N1c1ccccc1-c1ccccc1 (stereo not given) | 110
COC(=O)c1ccc(/C=C/C(=O)c2ccc(OC)c(OC)c2)cc1 | 99.6
Cn1c(=O)c2ccccc2n(Cc2cccc(F)c2)c1=O | 97.3
COc1cc(/C=C/C(=O)c2c(O)cc(C)oc2=O)cc(OC)c1O | 96.8
O=[N+]([O-])c1cc(Cl)ccc1Sc1ccccn1 | 103
COc1ccc(NC(=O)CCc2nc(-c3ccccc3F)no2)cc1 | 93.1
COc1ccc(-c2nnc(NC(=O)c3ccc(S(=O)(=O)N4COCC4(C)C)cc3)o2)cc1 | 94
C/C(CCC12CC3CC(CC(C3)C1)C2)=N\NC(N)=S | 90.7
C=CCn1cc(/C=C/c2cc[n+](C)cc2)c2ccccc21 | 103
Cc1ccc(S(=O)(=O)Cc2cc(F)c([N+](=O)[O-])cc2[N+](=O)[O-])cc1 | 62.6
CS(=O)(=O)N1N=C(c2ccco2)CC1c1ccccc1 (stereo not given) | 99.9
NC(=O)CSCc1c(Cl)cccc1Cl | 101
N#C/C(=C\c1c(N2CCCCCC2)nc2ccccn2c1=O)C(=O)NCc1ccco1 | 96.2
O=C(OCc1ccco1)c1ccc(S(=O)(=O)N2CCCCC2)cc1 | 101
O=C(OCC(=O)N1CCN(C(=O)c2ccco2)CC1)c1cc(-c2ccc(Cl)c(Cl)c2Cl)nc2ccccc12 | 89
COc1ccc(/C(C)=N/NC(=O)c2ccc(N(C)C)cc2)cc1 | 103
O=C(c1ccccc1Br)N1CCN(c2ccccc2)CC1 | 105
O=C(Nc1nc(-c2ccc(Cl)cc2)cs1)c1cccnc1 | 98.3

— PubChem BioAssay
